Test results as given in the supplement of paper PMC10849652.
Targets with a hit are over-represented here; the source holds about 7,900 in all. About 0.6% of all pairs of compound and target were hits.

Columns and labels:
Assay in all cases: log2 fold change, soluble protein after heating vs DMSO (PISA); higher = thermal stabilisation; K562 cells, 10 uM, 30 min; active = over 0.2 and 3.5 SD of the protein, either way, in both replicates (recomputed)
bafetinib = compound: Cc1ccc(NC(=O)c2ccc(CN3CC[C@H](N(C)C)C3)c(C(F)(F)F)c2)cc1Nc1nccc(-c2cncnc2)n1 [bafetinib]
Outline: (§1)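 Thermal stability values are relative to control samples and come from duplicates. They are expressed as log2 fold changes. For measurement, K562 cells (2×10^6 cells/mL) received 10 μM compound for 30 min, and aliquots were heated for 3 min over 48°C-58°C, pooled, and extracted at 4°C in PBS with 0.5% NP-40. Soluble protein, the supernatant after 21,000xg for 90 min, was quantified by TMTpro 16plex LC-MS/MS with equalised channel sums.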

[1] = compound: Cc1cccc(CC(=O)N2CCc3c2ccc(-c2cn(C)c4ncnc(N)c24)c3F)n1
Outline: as §1

nilotinib = compound: Cc1cn(-c2cc(NC(=O)c3ccc(C)c(Nc4nccc(-c5cccnc5)n4)c3)cc(C(F)(F)F)c2)cn1 [nilotinib]
Outline: as §1

[2] = compound: Cc1nc(Nc2n[nH]c3c2CN(C(=O)N[C@H](CN(C)C)c2ccccc2)C3(C)C)c2sccc2n1
Outline: as §1

dasatinib = compound: Cc1nc(Nc2ncc(C(=O)Nc3c(C)cccc3Cl)s2)cc(N2CCN(CCO)CC2)n1 [dasatinib]
Outline: as §1

[3] = compound: Cc1ncc(-c2ccnc(Nc3ccc(S(C)(=O)=O)cc3)n2)n1C(C)C
Outline: as §1

[4] = compound: Cn1cc(-c2ccc3c(c2)CCN3C(=O)Cc2cccc(C(F)(F)F)c2)c2c(N)ncnc21
Outline: as §1

[5] = compound: Cn1cc(-c2ccc3nnc(C(F)(F)c4ccc5ncccc5c4)n3n2)cn1
Outline: as §1

tipifarnib = compound: Cn1cncc1[C@@](N)(c1ccc(Cl)cc1)c1ccc2c(c1)c(-c1cccc(Cl)c1)cc(=O)n2C [tipifarnib]
Outline: as §1

mubritinib = compound: FC(F)(F)c1ccc(/C=C/c2nc(COc3ccc(CCCCn4ccnn4)cc3)co2)cc1 [mubritinib]
Outline: as §1

[6] = compound: NC(=O)Nc1cc(-c2cccc(F)c2)sc1C(=O)N[C@H]1CCCNC1
Outline: as §1

[7] = compound: NC(=O)c1cnc(N[C@@H]2CCCC[C@@H]2N)nc1Nc1cccc(-n2nccn2)c1
Outline: as §1

[8] = compound: NC1(c2ccc(-c3nc4ccn5c(=O)[nH]nc5c4cc3-c3ccccc3)cc2)CCC1
Outline: as §1

[9] = compound: NCC(=O)Nc1ccc(-n2nc(C(F)(F)F)cc2-c2ccc3c(ccc4ccccc43)c2)cc1
Outline: as §1

entinostat = compound: Nc1ccccc1NC(=O)c1ccc(CNC(=O)OCc2cccnc2)cc1 [entinostat]
Outline: as §1

vorinostat = compound: O=C(CCCCCCC(=O)Nc1ccccc1)NO [vorinostat]
Outline: as §1

citarinostat = compound: O=C(CCCCCCNC(=O)c1cnc(N(c2ccccc2)c2ccccc2Cl)nc1)NO [citarinostat]
Outline: as §1

silmitasertib = compound: O=C(O)c1ccc2c(c1)nc(Nc1cccc(Cl)c1)c1ccncc12 [silmitasertib]
Outline: as §1

[10] = compound: O=C1NC(=O)C(c2cnc3ccccn23)=C1c1cn2c3c(cc(F)cc13)CN(C(=O)N1CCCCC1)CC2
Outline: as §1

[11] = compound: c1cc(OCCN2CCCCC2)cc(-c2n[nH]c3ccc(-c4nnc[nH]4)cc23)c1
Outline: as §1

Measured: log2 fold change

MAP2K1 (UniProt Q02750)
Chain of UniProt Q02750 (Q02750 whole entry, looked up): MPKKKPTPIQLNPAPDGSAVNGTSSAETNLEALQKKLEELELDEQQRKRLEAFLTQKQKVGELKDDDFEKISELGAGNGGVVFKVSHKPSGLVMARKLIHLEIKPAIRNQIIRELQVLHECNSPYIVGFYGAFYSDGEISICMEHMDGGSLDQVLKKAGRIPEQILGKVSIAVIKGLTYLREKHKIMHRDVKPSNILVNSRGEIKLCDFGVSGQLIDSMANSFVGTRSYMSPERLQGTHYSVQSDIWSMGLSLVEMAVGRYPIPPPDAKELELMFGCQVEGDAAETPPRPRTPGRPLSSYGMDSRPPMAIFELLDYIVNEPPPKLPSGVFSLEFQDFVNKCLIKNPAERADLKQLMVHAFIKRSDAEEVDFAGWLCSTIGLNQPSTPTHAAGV
inactive: bafetinib -0.026 | [1] -0.039 | nilotinib -0.015 | [2] -0.052 | dasatinib -0.063 | [3] 0.008 | [4] 0.023 | [5] 0.021 | tipifarnib -0.024 | mubritinib 0.015 | [6] -0.028 | [7] -0.062 | [8] -0.011 | [9] -0.027 | entinostat -0.004 | vorinostat 0.035 | citarinostat 0.022 | silmitasertib -0.064 | [10] -0.061 | [11] -0.035

MIEF1 (UniProt Q9NQG6)
Chain of UniProt Q9NQG6 (Q9NQG6 whole entry, looked up): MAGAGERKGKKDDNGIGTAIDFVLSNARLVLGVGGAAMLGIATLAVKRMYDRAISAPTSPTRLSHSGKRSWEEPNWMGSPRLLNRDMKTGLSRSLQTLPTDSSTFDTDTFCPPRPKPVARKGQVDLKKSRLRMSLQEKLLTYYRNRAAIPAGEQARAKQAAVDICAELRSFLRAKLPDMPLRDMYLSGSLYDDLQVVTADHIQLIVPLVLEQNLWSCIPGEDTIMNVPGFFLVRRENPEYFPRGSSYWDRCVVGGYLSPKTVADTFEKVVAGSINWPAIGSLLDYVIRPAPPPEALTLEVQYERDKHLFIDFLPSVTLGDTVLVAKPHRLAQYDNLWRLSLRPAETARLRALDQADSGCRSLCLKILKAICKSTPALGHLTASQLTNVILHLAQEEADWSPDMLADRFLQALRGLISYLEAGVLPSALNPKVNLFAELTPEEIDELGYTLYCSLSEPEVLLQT
inactive: bafetinib -0.133 | [1] 0.006 | nilotinib 0.022 | [2] -0.04 | dasatinib -0.028 | [3] 0.145 | [4] 0.09 | [5] 0.064 | tipifarnib -0.039 | mubritinib -0.029 | [6] -0.001 | [7] -0.14 | [8] -0.215 | [9] -0.034 | entinostat 0.056 | vorinostat 0.019 | citarinostat 0.073 | silmitasertib 0.006 | [10] 0.031 | [11] -0.01

KLHDC4 (UniProt Q8TBB5)
Chain of UniProt Q8TBB5 (Q8TBB5 whole entry, looked up): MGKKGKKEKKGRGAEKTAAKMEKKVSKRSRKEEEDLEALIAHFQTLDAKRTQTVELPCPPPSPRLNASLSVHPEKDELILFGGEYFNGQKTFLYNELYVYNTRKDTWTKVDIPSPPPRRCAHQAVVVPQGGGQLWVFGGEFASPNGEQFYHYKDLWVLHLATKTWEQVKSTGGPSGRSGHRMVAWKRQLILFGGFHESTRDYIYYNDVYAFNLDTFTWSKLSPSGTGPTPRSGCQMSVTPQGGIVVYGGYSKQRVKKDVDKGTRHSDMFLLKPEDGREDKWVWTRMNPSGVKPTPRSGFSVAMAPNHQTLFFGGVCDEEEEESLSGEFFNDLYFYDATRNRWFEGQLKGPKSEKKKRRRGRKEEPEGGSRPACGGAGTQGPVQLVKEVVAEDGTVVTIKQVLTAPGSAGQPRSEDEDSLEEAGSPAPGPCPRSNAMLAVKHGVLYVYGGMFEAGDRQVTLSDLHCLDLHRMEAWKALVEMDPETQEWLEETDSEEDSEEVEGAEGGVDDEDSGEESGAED
inactive: bafetinib 0.012 | [1] -0.018 | nilotinib 0 | [2] -0.067 | dasatinib 0.107 | [3] 0.156 | [4] -0.175 | [5] -0.23 | tipifarnib 0.106 | mubritinib -0.333 | [6] 0.013 | [7] -0.006 | [8] 0.224 | [9] -0.105 | entinostat -0.055 | vorinostat -0.014 | citarinostat 0.042 | silmitasertib -0.003 | [10] 0.125 | [11] -0.036

IRF2BPL (UniProt Q9H1B7)
Chain of UniProt Q9H1B7 (Q9H1B7 whole entry, looked up): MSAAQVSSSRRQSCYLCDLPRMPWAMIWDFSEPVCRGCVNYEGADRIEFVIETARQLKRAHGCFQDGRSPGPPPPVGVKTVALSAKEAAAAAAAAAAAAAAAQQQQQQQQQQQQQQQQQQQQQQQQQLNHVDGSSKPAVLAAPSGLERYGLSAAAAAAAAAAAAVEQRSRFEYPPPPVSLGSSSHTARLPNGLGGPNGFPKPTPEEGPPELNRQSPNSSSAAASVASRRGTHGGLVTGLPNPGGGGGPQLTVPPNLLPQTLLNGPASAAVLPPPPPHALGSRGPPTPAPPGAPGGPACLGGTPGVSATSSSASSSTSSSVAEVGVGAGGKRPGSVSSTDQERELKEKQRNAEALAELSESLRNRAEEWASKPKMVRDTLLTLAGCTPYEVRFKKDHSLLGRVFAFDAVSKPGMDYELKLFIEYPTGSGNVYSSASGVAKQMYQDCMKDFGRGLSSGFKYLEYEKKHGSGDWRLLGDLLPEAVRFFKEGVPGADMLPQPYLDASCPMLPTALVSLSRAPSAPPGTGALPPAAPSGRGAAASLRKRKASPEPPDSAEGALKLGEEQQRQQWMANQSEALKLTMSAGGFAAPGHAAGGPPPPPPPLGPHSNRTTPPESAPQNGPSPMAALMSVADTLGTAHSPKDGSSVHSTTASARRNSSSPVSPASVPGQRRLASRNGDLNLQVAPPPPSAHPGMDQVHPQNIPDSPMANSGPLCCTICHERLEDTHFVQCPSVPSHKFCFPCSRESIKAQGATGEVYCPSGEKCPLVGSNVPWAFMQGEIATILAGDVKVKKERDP
active: [10] -0.218
inactive: bafetinib -0.038 | [1] 0.012 | nilotinib -0.07 | [2] -0.034 | dasatinib -0.034 | [3] -0.029 | [4] 0.083 | [5] -0.084 | tipifarnib -0.067 | mubritinib -0.055 | [6] 0.032 | [7] 0.011 | [8] 0.013 | [9] -0.004 | entinostat -0.024 | vorinostat 0.007 | citarinostat -0.001 | silmitasertib 0.027 | [11] -0.03

IPO9 (UniProt Q96P70)
Chain of UniProt Q96P70 (Q96P70 whole entry, looked up): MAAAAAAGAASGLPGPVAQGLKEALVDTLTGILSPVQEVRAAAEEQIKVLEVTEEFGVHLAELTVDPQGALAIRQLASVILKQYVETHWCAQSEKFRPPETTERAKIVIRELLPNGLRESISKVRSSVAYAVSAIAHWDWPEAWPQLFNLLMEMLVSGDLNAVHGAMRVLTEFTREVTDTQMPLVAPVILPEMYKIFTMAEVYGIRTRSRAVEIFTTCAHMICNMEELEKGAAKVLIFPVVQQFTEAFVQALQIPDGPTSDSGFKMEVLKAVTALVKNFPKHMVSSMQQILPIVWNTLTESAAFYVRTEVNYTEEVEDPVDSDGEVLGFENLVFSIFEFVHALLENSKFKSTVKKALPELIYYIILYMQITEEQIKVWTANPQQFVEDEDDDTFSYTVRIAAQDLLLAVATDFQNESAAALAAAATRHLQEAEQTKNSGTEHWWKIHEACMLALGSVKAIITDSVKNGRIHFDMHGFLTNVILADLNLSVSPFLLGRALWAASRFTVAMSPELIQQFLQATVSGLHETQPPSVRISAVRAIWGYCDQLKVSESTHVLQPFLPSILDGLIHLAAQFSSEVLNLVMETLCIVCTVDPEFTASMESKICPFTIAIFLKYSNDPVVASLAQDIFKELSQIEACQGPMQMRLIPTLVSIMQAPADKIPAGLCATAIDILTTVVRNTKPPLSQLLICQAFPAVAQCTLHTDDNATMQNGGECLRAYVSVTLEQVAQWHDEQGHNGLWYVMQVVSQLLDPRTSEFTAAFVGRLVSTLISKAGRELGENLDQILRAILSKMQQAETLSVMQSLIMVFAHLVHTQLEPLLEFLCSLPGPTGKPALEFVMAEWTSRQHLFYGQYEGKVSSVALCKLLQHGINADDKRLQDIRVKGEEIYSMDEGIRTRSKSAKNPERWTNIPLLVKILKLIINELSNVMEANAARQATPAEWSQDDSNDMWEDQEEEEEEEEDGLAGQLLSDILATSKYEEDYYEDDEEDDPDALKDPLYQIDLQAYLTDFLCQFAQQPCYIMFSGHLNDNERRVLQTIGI
inactive: bafetinib 0.019 | [1] 0.031 | nilotinib -0.016 | [2] -0.06 | dasatinib 0.04 | [3] 0.011 | [4] -0.069 | [5] -0.06 | tipifarnib -0.084 | mubritinib -0.005 | [6] 0.059 | [7] -0.072 | [8] -0.07 | [9] 0.003 | entinostat 0.022 | vorinostat 0.041 | citarinostat 0.061 | silmitasertib 0.164 | [10] 0.048 | [11] -0.035

MFSD5 isoform 2 (UniProt Q6N075)
Chain of UniProt Q6N075 (Q6N075 whole entry, looked up): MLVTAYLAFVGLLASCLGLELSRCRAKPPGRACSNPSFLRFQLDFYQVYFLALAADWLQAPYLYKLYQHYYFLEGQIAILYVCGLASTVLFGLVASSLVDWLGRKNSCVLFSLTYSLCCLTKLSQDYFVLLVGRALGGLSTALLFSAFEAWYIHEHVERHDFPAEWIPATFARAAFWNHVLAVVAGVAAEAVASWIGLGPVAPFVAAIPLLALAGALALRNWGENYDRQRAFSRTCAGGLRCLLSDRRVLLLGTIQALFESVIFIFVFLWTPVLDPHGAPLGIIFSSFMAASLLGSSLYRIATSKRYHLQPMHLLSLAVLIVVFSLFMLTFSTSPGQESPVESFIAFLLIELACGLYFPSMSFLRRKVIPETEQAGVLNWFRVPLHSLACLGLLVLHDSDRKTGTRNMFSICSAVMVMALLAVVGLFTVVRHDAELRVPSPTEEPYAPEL
inactive: bafetinib -0.126 | [1] 0.009 | nilotinib 0.054 | [2] 0.055 | dasatinib -0.029 | [3] -0.057 | [4] -0.048 | [5] 0.009 | tipifarnib 0.141 | mubritinib 0.128 | [6] -0.037 | [7] 0.035 | [8] -0.137 | [9] -0.089 | entinostat -0.099 | vorinostat -0.093 | citarinostat -0.009 | silmitasertib -0.033 | [10] -0.193 | [11] -0.049

KCTD10 (UniProt Q9H3F6)
Chain of UniProt Q9H3F6 (Q9H3F6 whole entry, looked up): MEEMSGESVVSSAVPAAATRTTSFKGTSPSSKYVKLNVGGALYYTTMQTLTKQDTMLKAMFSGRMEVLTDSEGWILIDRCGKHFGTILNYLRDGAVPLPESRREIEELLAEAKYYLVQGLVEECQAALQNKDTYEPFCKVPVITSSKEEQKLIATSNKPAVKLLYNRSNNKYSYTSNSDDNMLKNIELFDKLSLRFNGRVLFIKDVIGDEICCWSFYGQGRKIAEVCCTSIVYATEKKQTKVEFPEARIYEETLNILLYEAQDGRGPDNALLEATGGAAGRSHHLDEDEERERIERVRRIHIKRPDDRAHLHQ
inactive: bafetinib -0.059 | [1] -0.036 | nilotinib 0.002 | [2] -0.088 | dasatinib 0.056 | [3] 0.074 | [4] 0.012 | [5] 0.153 | tipifarnib 0.058 | mubritinib -0.009 | [6] 0.065 | [7] 0.226 | [8] 0.028 | [9] 0.077 | entinostat -0.014 | vorinostat -0.001 | citarinostat -0.05 | silmitasertib -0.042 | [10] -0.088 | [11] -0.025

KSR1 (UniProt Q8IVT5)
Chain of UniProt Q8IVT5 (Q8IVT5 whole entry, looked up): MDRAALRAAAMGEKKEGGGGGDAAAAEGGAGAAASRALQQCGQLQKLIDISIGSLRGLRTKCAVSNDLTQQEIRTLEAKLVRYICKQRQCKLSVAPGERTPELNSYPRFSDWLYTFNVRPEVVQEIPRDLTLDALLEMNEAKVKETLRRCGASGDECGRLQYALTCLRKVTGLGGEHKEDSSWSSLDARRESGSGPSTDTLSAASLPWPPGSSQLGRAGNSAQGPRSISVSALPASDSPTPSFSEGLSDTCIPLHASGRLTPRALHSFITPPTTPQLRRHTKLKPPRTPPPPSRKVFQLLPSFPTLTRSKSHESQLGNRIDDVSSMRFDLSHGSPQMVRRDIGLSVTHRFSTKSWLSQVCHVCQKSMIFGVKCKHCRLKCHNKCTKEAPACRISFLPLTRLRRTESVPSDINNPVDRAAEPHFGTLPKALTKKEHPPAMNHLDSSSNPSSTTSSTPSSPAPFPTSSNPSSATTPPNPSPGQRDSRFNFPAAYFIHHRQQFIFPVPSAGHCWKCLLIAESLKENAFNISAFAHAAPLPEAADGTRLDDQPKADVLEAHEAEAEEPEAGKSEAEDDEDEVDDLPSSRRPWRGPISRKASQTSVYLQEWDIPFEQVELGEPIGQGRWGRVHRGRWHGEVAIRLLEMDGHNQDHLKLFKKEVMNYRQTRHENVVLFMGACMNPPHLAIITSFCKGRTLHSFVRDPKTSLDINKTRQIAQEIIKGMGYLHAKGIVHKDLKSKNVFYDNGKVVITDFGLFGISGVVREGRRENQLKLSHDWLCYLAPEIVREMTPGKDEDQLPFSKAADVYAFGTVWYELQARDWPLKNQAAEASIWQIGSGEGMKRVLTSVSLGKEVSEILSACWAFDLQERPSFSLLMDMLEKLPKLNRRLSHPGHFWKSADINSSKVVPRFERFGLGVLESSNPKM
inactive: bafetinib 0.035 | [1] -0.052 | nilotinib -0.052 | [2] -0.303 | dasatinib -0.228 | [3] -0.021 | [4] 0.003 | [5] -0.129 | tipifarnib -0.086 | mubritinib -0.233 | [6] -0.333 | [7] -0.049 | [8] 0.236 | [9] -0.111 | entinostat 0.044 | vorinostat 0.013 | citarinostat 0.045 | silmitasertib -0.279 | [10] -0.118 | [11] -0.193
